51 compounds from ChEMBL document CHEMBL4513216, “Probing the Open Global Health Chemical Diversity Library for Multistage-Active Starting Points for Next-Generation Antimalarials” (ACS Infect Dis, 2020) can be followed below.

Molecules are shown by their SMILES. Out of some 68,000 compounds screened, about 2,700 (4%) showed an effect of 50% or more. The sample as a whole holds a higher share of strong results than the screen did.

This assay relates to Plasmodium berghei. Put plainly: Screen against P. berghei liver stage (PbLuc), transformed with Luciferase, at 2uM. Type of assay: functional, HepG2. Conditions: tested at 2 uM.
Take `CC(C)CCN1C[C@@H]2OCCN(c3ncc(F)cn3)[C@@H]2C1`: the INHIBITION turned out to be 29.74%.

In the case of `COc1ccc2[nH]c(=O)c(CN(C)CCN3CCCC3)cc2c1`, the INHIBITION was 56.16%.

For the compound `Cc1noc2nc(C3CCCN(Cc4cccnc4)C3)cc(C(F)F)c12` (stereo unspecified), the INHIBITION amounted to 39.06%.

Turning to `CN(Cc1ccc(F)cc1)C(=O)NCc1nnc2n1CCCCC2`, the INHIBITION is given as -43.41%.

In the case of `CCc1n[nH]c(C(=O)NCCn2ccc(C)n2)c1C`, the INHIBITION is on record as 16.87%.

With `CCn1cnnc1C1CCN(C(=O)c2cccc(-n3cccc3)c2)CC1`, the INHIBITION is listed as -6.48%.

As to `Cc1noc([C@H]2C[C@H]3OCC[C@H]3N(C3CCC3)C2)n1`, the INHIBITION is listed as 44.94%.

Regarding `Cc1ccc([C@]2(O)CC[C@H]3CN(Cc4cccc(Cl)c4Cl)C[C@H]32)nc1`, the INHIBITION came out at 45.82%.

With `c1cncc(CN2CCCn3nnc(COCC4CC4)c3C2)c1`, the INHIBITION is 34.37%.

On to `O=C(NCc1nnc2n1CCCC2)N1CCc2sccc2C1`, for which the INHIBITION was 53.11%.

In the case of `CC(=O)Nc1cccc(CN2CCCC2C(=O)Nc2nccs2)c1` (stereo unspecified), the INHIBITION came out at -4.48%.

Consider `CNC(=O)CN(C)c1cncc(OCc2ccccc2)n1`, for which the INHIBITION was -22.24%.

As for `CCn1c(CN(C)C(=O)c2ccc(OC)nc2)nc2ccccc21`, the INHIBITION is reported as -33.03%.

Take `CCOc1ncccc1CNc1nnc(C)c(C)c1C#N`: the INHIBITION is -27.71%.

Take `COc1ccc(OC)c(CN2CCC(c3cc(O)nc(C)n3)C2)c1` (stereo unspecified): the INHIBITION is listed as -111.32%.

In the case of `Cc1nc(NCc2noc(C3CCCO3)n2)c2ccsc2n1` (stereo unspecified), the INHIBITION stood at 59.01%.

Consider `Cc1cc(O)cc(=O)n1CCCC(=O)Nc1n[nH]c2cc(Br)ccc12`, for which the INHIBITION was -14.65%.

In the case of `CCCNC(=O)Nc1ccn(CCCOC)n1`, the INHIBITION was -27.36%.

As for `CC(CC(=O)Nc1ncn(CC(=O)NCc2ccccc2)n1)C1CC1` (stereo unspecified), the INHIBITION was -1.21%.

As to `CC(C)c1nnc2n1CCN(CC(=O)N1CCc3ccccc3C1)C2`, the INHIBITION amounted to 54.92%.

On to `COc1cncc(-n2ccnc2-c2ccc(C(=O)O)s2)c1`, for which the INHIBITION came to 48.58%.

Take `c1cnnc(N2CCCC2CNCc2ccsc2)c1` (stereo unspecified): the INHIBITION is recorded as 54.85%.

`CC(C)NC(=O)N1CCCC(Cn2cc(-c3ccc(F)cc3)nn2)C1` (stereo unspecified): the INHIBITION is given as -17.86%.

Consider `CNS(=O)(=O)CCCn1nnc(-c2ccc(F)c(C)c2)n1`, for which the INHIBITION stood at 31.66%.

For `O=C(NC1CC1)C1CN(Cc2ccc3c(c2)OCCO3)CCN1` (stereo unspecified), the INHIBITION is 54.73%.

As for `CC(Cc1cn(CCc2nnn[nH]2)nn1)c1ccccc1` (stereo unspecified), the INHIBITION was 29.41%.

For the compound `CSC1=Nc2c(cnn2-c2ccc(Cl)cc2)C2=NCCCN12`, the INHIBITION is on record as -4.43%.

Regarding `CN(C)Cc1nn(C)c2c1CN(S(=O)(=O)c1ccccc1F)C2`, the INHIBITION is on record as 32.05%.

With `CCCOc1cc(C)ccc1NC(=O)NCCNC(C)=O`, the INHIBITION came out at -3.26%.

As for `O=C(c1ccc2c(c1)COC2)N1CCC(Nc2cccnn2)CC1`, the INHIBITION worked out at 31.19%.

As to `CCOc1ccc(CNCC(O)c2ccccc2)cc1Cl` (stereo unspecified), the INHIBITION came to 38.61%.

As to `COc1cccc(S(=O)(=O)NC(=O)COC2CCCC2)c1`, the INHIBITION came to 65.77%.

Turning to `Cc1ccc(CNC(=O)CCNS(C)(=O)=O)cc1`, the INHIBITION is listed as 13.36%.

Take `Cc1nc(CC(=O)N2CCc3nnc(N(C)C)cc3C2)cs1`: the INHIBITION amounted to 1.6%.

As to `CC(C)c1nn(C)c(N(C)C)c1CNCc1ccc2c(c1)OCO2`, the INHIBITION amounted to -41.21%.

Consider `CCN(Cc1cc(F)c(OC)c(Cl)c1)Cc1noc(CC(C)C)n1`, for which the INHIBITION was determined as 71.91%.

Take `COCC(c1cccc(C(F)(F)F)c1)N(C)C(=O)c1cc(C)n[nH]1` (stereo unspecified): the INHIBITION is 51.21%.

`Cn1cc(CC(CNC(=O)Nc2cccc(Cl)c2)C(N)=O)cn1` (stereo unspecified): the INHIBITION was 31.78%.

For the compound `CCC(=O)Nc1nnc(CCOc2ccc(OC)cc2)s1`, the INHIBITION is reported as -14.16%.

Consider `NC(=O)N1CCCN(CC(=O)NCCc2c(F)cccc2F)CC1`, for which the INHIBITION was 19.12%.

Consider `Fc1cccc2[nH]c(CN3CCc4cncnc4C3)nc12`, for which the INHIBITION was 7.24%.

As to `CN(Cc1ccn[nH]1)Cc1c[nH]nc1-c1ccc(F)cc1`, the INHIBITION was -35.45%.

`O=C(NC1CCCN(c2ccccc2Cl)C1)c1nc(=O)[nH][nH]1` (stereo unspecified): the INHIBITION is 8.05%.

On to `CC(C)NC(=O)CC(C)NCc1ccc(F)cc1Cl` (stereo unspecified), for which the INHIBITION is recorded as 40.64%.

As to `Cc1ccc(-n2cnnn2)cc1NCC(=O)Nc1cc(F)ccc1F`, the INHIBITION is listed as 19.95%.

For the compound `CNS(=O)(=O)CCN1CC(c2ccccc2)(c2ccccc2)CCC1=O`, the INHIBITION was 40.51%.

On to `CC(C)c1nc(C(=O)N2CCCC(N)CC2)cs1` (stereo unspecified), for which the INHIBITION was -66.05%.

As for `COCCNC(=O)CCNc1ccc(Cl)cn1`, the INHIBITION is 33.64%.

Take `CCn1nc(C)c(CNC(=O)c2nnc3ccc(Cl)cc3n2)c1C`: the INHIBITION is recorded as 26.56%.

With `O=C(c1cccn1Cc1cccs1)N1CCN(C2CC2)CC1`, the INHIBITION is on record as -14.3%.

With `CC(C)c1noc(CN2CCN(C(=O)c3cccnc3O)CC2)n1`, the INHIBITION is -2.82%.
